Measurements as given in PubChem BioAssay (NCI).
About 83,000 compounds went through this panel and 20% of them were active in at least one assay; those are over-represented in the sample as a whole.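 Single-concentration screen, 48 h exposure, 96-well plates. Endpoint: percent growth. Below 10 = active.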 Activity calls are given as the source filed them.

The molecules below were run on HL-60(TB) leukemia (assay: NCI-60 one-dose screen, 48 h (100 = growth as untreated, 0 = no growth, -100 = all killed)). Settings: 10 µM unless noted.
With `CCCOc1nc(SCCC)nc2c1cnn2-c1ccccc1` the growth was 136% (inactive). With `CN(C)C(=S)N(C)C` the growth was 86.6% (inactive). With `CN1CCN(Cc2ccc(C(=O)Nc3cncc(C#Cc4cnc5cccnn45)c3)cc2C(F)(F)F)CC1` the growth was 1.37% (active). For `COc1cccc(-c2nnc(N)o2)c1`, the growth was 74.9% (inactive). With `Oc1ccccc1\C=N/N=C/C=C/c1ccccc1` the growth was 38.5% (inactive). `O=C(O)CN1C(=O)CCC1=O` was tested, and the growth was 134% (inactive). `OC1COC(OCc2ccccc2)C(O)C1O` (stereo not given) was tested, and the growth was 101% (inactive). With `COc1cc2nc3cc([N+](=O)[O-])ccc3c(Cl)c2cc1OC` the growth was 109% (inactive). With `COc1ccc2c(c1OC)C(=O)O[C@H]2[C@H]1c2c(cc3c(c2OC)OCO3)CCN1C` the growth was 31.9% (inactive). `COc1cc2ccc(C(C)=O)cc2cc1OC` was tested, and the growth was 133% (inactive). In the case of `CC(C)=CCNc1ncnc2c1ncn2C1OC(CO)C(O)C1O` (stereo not given), the growth is reported as -40.7% [1 mM] (active). In the case of `O=C(Nc1ccc(N=Nc2ccccc2)cc1)c1cccc2ccccc12`, the growth is reported as 11.8% (inactive). For `CN(C)c1nc(-c2ccco2)n2nc(-c3ccc(Cl)cc3)cc2n1`, the growth was 90.8% (inactive). For `O=C1C=C[C@H](O)[C@@]2(CO)O[C@@H]12`, the growth was -24.4% (active). With `CN(C)/C(N)=N/N=C(\c1ccccc1)c1ccccn1` the growth was 98.5% (inactive). With `COc1cc2c(=O)n(C3CCCCCC3)c3c4cc[nH]c4ncc3c2cc1OC` the growth was 74.1% (inactive). In the case of `O=C(c1ccccc1)C(Br)[N+](=O)[O-]` (stereo not given), the growth is reported as 62.3% (inactive). For `c1coc2occoc=2o1`, the growth was 102% (inactive). `COc1ccc(Cc2cnc(NC(=O)c3sc4ccccc4c3Cl)s2)cc1` was tested, and the growth was -50.3% (active). `Cc1nc(/N=C(\N)NC(=O)Nc2ccccc2Cl)sc1C` was tested, and the growth was 3.77% (active). In the case of `Cc1ccc(C(SCC(N)C(=O)O)(c2ccccc2)c2ccc(C)cc2)cc1` (stereo not given), the growth is reported as -36% (active). With `COc1ccc(S(=O)(=O)NCCCNc2nccc(-c3c(-c4cccc(N)c4)nc4sccn34)n2)cc1` the growth was 112% (inactive). With `COc1ccc(C2Nc3nc(OC)n(C)c(=O)c3N=C3c4ccccc4C(=O)C32)cc1` (stereo not given) the growth was 67.1% (inactive). For `O=C(O)CCNS(=O)(=O)c1ccc(-c2ccccc2)cc1`, the growth was 188% (inactive). In the case of `C#CC(OC(=O)N(C)C)(c1ccccc1)c1ccc(F)cc1` (stereo not given), the growth is reported as 127% (inactive). `O=c1n(CC2CO2)c(=O)n(CC2CO2)n1CC1CO1` (stereo not given) was tested, and the growth was 7.91% (active). With `CNC(=O)NCC1OC(n2cnc3c(NC(=O)Nc4ccccc4)ncnc32)C(O[Si](C)(C)C(C)(C)C)C1CC(=O)N(C)OC` (stereo not given) the growth was -33.1% (active). With `COc1cc(OC)cc(C2CC(=O)Nc3c2c(C)nn3-c2nc3ccccc3[nH]2)c1` (stereo not given) the growth was 9.31% (active). `CCCCCCCCCCCCCCCC(=O)OC1[C@@H](OC(=O)CCCCCCCCCCCCCCC)[C@@H](C(=O)N[C@@H](CCCCN)C(=O)OC)O[C@H]1n1cnc2c(=O)[nH]c(NC(=O)C(C)C)nc21` (stereo not given in full) was tested, and the growth was 98.3% (inactive). `CN(C)c1ccc(/C=C(\C#N)c2cc3ccccc3n2C)cc1` was tested, and the growth was 2.69% (active). With `COc1ccc(/C=C2/CN(C(=O)c3ccccc3F)C/C(=C\c3ccc(OC)cc3)C2=O)cc1` the growth was 51.4% (inactive). For `O=c1cc(-c2ccccc2)[nH]c(=S)[nH]1`, the growth was 104% (inactive). `CC1Cc2c(N(C)C)ncnc2N(C)c2ccc(Cl)cc21` (stereo not given) was tested, and the growth was -7.29% (active). `C/C(=C\c1ccc(OCC(=O)O)c(Cl)c1Cl)[N+](=O)[O-]` was tested, and the growth was 79.8% (inactive). `CCCCCCCC/C=C\CCCCCCCCOc1ccccc1CC(=O)NCC[N+]1(C)CCCCC1` was tested, and the growth was -19.6% (active). `Cc1nn(-c2ccccc2)c2nc3c(nc12)C1=NCCN1C(c1ccc(Cl)cc1)N3` (stereo not given) was tested, and the growth was 70.7% (inactive). In the case of `CC(C)C1=NOC(=O)C1=Cc1cn(-c2ccccc2)nc1-c1ccc(F)cc1`, the growth is reported as -34.9% (active). In the case of `O=C1CCC/C=C\C[C@H]2C=CC(=O)/C2=C/C[C@H](CCc2cccc(C(F)(F)F)c2)O1`, the growth is reported as -25.5% (active). For `CC(C)CCSC1=CC(=O)c2ccccc2C1=O`, the growth was 13.3% (inactive). For `NC(CSC(c1ccccc1)(c1ccccc1)c1ccc(F)cc1)C(=O)O` (stereo not given), the growth was -39.2% (active).
